# Data as given in PubChem BioAssay (NCI).
# This is part of a sample that, as a whole, favours compounds with a hit. Of some 79,000 tested, about 15% had one in any assay. Values without a mark were called inactive. Calls of active or inactive are those of the source. No stated cut-off is given here; in the data, active means growth inhibition above about 70%; inactive means the rest.
# Experiments:
# [1] = NCI Yeast Anticancer Drug Screen. Data for the rad50 strain (AID 155);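 further: 0% = growth of vehicle-only cultures of the same strain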; conditions: S. cerevisiae rad50 strain growth inhibition; at 50.0 µM; active compounds read high
# Method in brief: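 A DNA repair-deficient yeast mutant serves as the test organism; compound-induced growth inhibition is calculated against vehicle-treated cells.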
# [2] = NCI Yeast Anticancer Drug Screen. Data for the mec2-1 strain (AID 157); conditions: S. cerevisiae mec2-1 strain, at 50.0 µM, active compounds read high
# Method in brief: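 Each compound was tested on mec2-1 yeast, a strain altered in DNA damage repair or cell cycle control. Growth inhibition is reported relative to vehicle.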
# [3] = NCI Yeast Anticancer Drug Screen. Data for the sgs1 mgt1 strain (AID 161);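 further: 0% = growth of cultures given vehicle only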; conditions: S. cerevisiae sgs1 mgt1 strain, at 50.0 µM, active compounds read high
# Method in brief: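 Inhibition of yeast growth, normalised to vehicle-treated controls, is reported for a strain bearing genetic alterations in DNA damage repair.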
# [4] = NCI Yeast Anticancer Drug Screen. Data for the cln2 rad14 strain (AID 165);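 further: 0% = growth equal to vehicle treated cultures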; conditions: S. cerevisiae cln2 rad14 strain, at 50.0 µM, active compounds read high
# Method in brief: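 Test compounds were added to cln2 rad14 yeast cultures; inhibition of growth was then determined by comparison with vehicle treatment.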
# [5] = NCI Yeast Anticancer Drug Screen. Data for the bub3 strain (AID 167); conditions: S. cerevisiae bub3 mutant strain, at 50.0 µM, active compounds read high
# Method in brief: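 Inhibition values come from growth of compound-treated mutant yeast normalised to vehicle-treated controls.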
# [6] = NCI Yeast Anticancer Drug Screen. Data for the mlh1 rad18 strain (AID 175); conditions: S. cerevisiae mlh1 rad18 strain growth inhibition; at 50.0 µM; active compounds read high
# Method in brief: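 Inhibition values reflect reduced growth of mutant yeast versus vehicle-treated controls following compound exposure; the mutations affect DNA damage repair.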
SMILES,growth inhibition [1],growth inhibition [2],growth inhibition [3],growth inhibition [4],growth inhibition [5],growth inhibition [6]
CC1=NC=C(O)c2ccccc2O1,24.4%,12.4%,26.8%,15.6%,14.9%,21.4%
CC1=C(C(=O)Nc2ccccc2C)C(c2ccc(N(C)C)cc2)C(C(=O)Nc2ccccc2C)=C(C)N1,-27%,-20%,-17.4%,-11.2%,-8.95%,-13.8%
COc1cc2c(cc1OC)C1(c3ccccc3)ON=C(c3ccccc3)N1CS2 (configuration not stated),-14.1%,-12.4%,8.95%,-32.4%,-7.05%,-11.1%
CC1(C)N=C(C(N)=O)c2ncn(CCO)c2N1,-12.4%,-34%,-21.6%,-10.7%,-9.95%,-23.4%
C=CCNC(=S)/N=C/C(C(=O)Nc1ccccc1)=C(/C)O,-55.6%,-18.1%,-41.2%,-27.2%,-50.9%,-20.6%
CC([C@H]1CC[C@H]2[C@@H]3CC=C4C[C@@H](O)CC[C@]4(C)[C@H]3CC[C@]12C)C(O)(c1ccccc1)c1ccccc1 (some centres not stated),40.9%,19.8%,43.4%,37.6%,23.4%,25.2%
COC(=O)/C(=C\Nc1cccc(C)n1)S(=O)(=O)c1ccc(C)cc1,-33.9%,-1.55%,18.5%,-21.5%,7.3%,12.8%
C/C(=N\NC(=S)N1CCCCCC1)c1nccs1,3.95%,0.25%,-1.5%,-18%,-6.9%,2.15%
O=C(c1ccccc1)C(c1ccccc1)n1nc2c(c1-c1ccccc1)CCCC2 (configuration not stated),84.4% (active),87.2% (active),83.9% (active),88.4% (active),86.4% (active),91.4% (active)
O=C(CCc1ccc(O)cc1)c1c(O)cc(O)cc1O,-5.3%,-29.9%,-11.3%,12.9%,-11.2%,-9.05%
c1ccc(SCCC(Sc2ccccc2)Sc2ccccc2)cc1,-3.45%,5%,-3.75%,-13.8%,-1.6%,3.65%
CCCCOC(=O)c1cccc(C(=O)OCCCC)n1,-20.9%,-18.9%,-14.1%,-5.6%,-11.5%,-22.8%
S=C(Nc1ccccc1)Nc1ccc(NC(=S)Nc2ccccc2)cc1,8.25%,-0.25%,-3.6%,-4.95%,-8.45%,-52.2%
O=c1oc2c3ccc4ccccc4c3n(Cc3nc4ccccc4[nH]3)c2c2ccccc12,22.1%,12.2%,19.7%,28.6%,14.6%,25.2%
S=C(NCc1ccc(Cl)cc1Cl)Nc1ccccc1,23.1%,73% (active),75.8% (active),-1.8%,64.7%,72.5% (active)
CC(C)(Cl)C1CCC(CC(Cl)(Cl)Cl)CC1 (configuration not stated),5.3%,-16.4%,0.6%,-26.9%,11.9%,9.75%
Nc1nc2ncc(CCCNc3ccc(C(=O)NC(CCC(=O)O)C(=O)O)cc3)nc2c(=O)[nH]1 (configuration not stated),33%,15.4%,8.3%,10.2%,3.7%,22.1%
CCOC(=O)C(=CNc1ccc(F)c(F)c1)C(=O)OCC,-0.4%,1.55%,-8.35%,-2.2%,26.1%,-36%
[O-]/[N+]1=[N+](\[O-])c2ccccc2COCc2ccccc21,-5.2%,-12.3%,-12.4%,-44.5%,-8.1%,-14.2%

SMILES,growth inhibition [1],growth inhibition [2],growth inhibition [3],growth inhibition [4],growth inhibition [5],growth inhibition [6]
OCC(O)C(O)C(O)C(O)C(O)C(O)CO (configuration not stated),1.8%,3.65%,7.35%,5.75%,-1.2%,3.35%
O=[N+]([O-])c1ncc(N(CCO)CCO)s1,19.2%,-22.6%,17.6%,3.65%,-18.2%,-22.3%
COC1CC(OC2C(C)OC(OC3C(C)OC(OC4C(O)CC(O[C@H]5CC[C@@]6(C)C(=CC[C@]7(O)[C@@H]6C[C@@H](OC(=O)/C=C/c6ccccc6)[C@@]6(C)[C@]7(O)CC[C@@]6(O)C(C)=O)C5)OC4C)CC3OC)CC2OC)OC(C)C1O (some centres not stated),-13.4%,7.95%,-8.6%,16.2%,-6.75%,-53.8%
CC1=C(c2ccccc2)C(c2ccccc2)c2ccccc21 (configuration not stated),17.3%,26.7%,33.6%,51.4%,54.4%,85.6% (active)
COc1cc(Cl)ccc1NC(=O)Oc1ccc(-c2ccccc2)cc1Cl,65.8%,99.5% (active),99.5% (active),99% (active),99.2% (active),99.4% (active)
O=C(O)C1C2C=CC(O2)C1C(=O)NCc1ccncc1 (configuration not stated),-10%,14.7%,-7.8%,-30.1%,-32.5%,3.35%
Cc1ccc(S(=O)(=O)O/N=C2\CCC\C2=C/c2ccccc2)cc1,7.65%,-2.25%,26%,14.6%,-8.55%,23.8%
Cc1cc(=O)[nH]c(NN2C(Cl)C(=O)C2c2ccc(Cl)cc2)n1 (configuration not stated),10.6%,7.45%,4.2%,-7.9%,8%,-18.4%
COc1ccc(CC(CN)P(=O)(O)O)cc1 (configuration not stated),29.3%,4.2%,8.5%,4.45%,15.1%,4%
Cc1nn(CCO)c2nc(N)nc(N)c12,2.05%,3.35%,-0.4%,-1.45%,-6.35%,-3.2%
COC(=O)c1ccc(C(=O)OC)cc1,-12.2%,-26.1%,15.9%,12.2%,8.95%,11.3%
CNC(=S)NNC1=NCCCN1,-48.5%,-10.2%,-25.9%,13.8%,9.75%,-9.9%
N#CC1(c2ccccc2)C(c2ccccc2)=C1c1ccccc1,1.75%,5.15%,2.25%,-4.55%,8.7%,-8.95%
O=C(c1ccccc1)N1OC2C=CC1CC2 (configuration not stated),4.6%,4.6%,5.1%,-34.2%,-2.1%,-1.8%
CCCOC(=O)NC(C)C(=O)NC(CCC(=O)NC(CCCC(N)C(=O)O)C(=O)NC(C)C(=O)O)C(=O)O (configuration not stated),-20.8%,-19.9%,-37.6%,-9.25%,21.6%,-10.8%
C1CCC(C2CCCC2)CC1,7.5%,-0.35%,-13%,-32.6%,-17.2%,4.15%
CCC(=O)CC(=O)C(=O)OC,6.25%,14.6%,-8.45%,-15.7%,3.5%,17%
COC(=O)c1nc(N)nc(C(=O)OC)c1C(=O)c1ccccn1,-12.1%,-19.2%,1.65%,-20.2%,-11.3%,-1.75%
